Data: PubChem BioAssay
For some assays here: Measured potencies and affinities stand elsewhere. The source made the active and inactive calls. Unless noted, the rule behind the calls is not given here.

target: Protein kinase 7 (PK7), Plasmodium falciparum 3D7 (PF3D7_0213400) (UniProt Q7YTF7); assay: inhibition of Plasmodium PK7 catalytic activity – biochemical, TCAMS antimalarial set, Kinase-Glo luminescence (AID 1159587); settings: recombinant PfPK7, Kinase-Glo ATP depletion luminescence
Sequence (Q7YTF7 1-343): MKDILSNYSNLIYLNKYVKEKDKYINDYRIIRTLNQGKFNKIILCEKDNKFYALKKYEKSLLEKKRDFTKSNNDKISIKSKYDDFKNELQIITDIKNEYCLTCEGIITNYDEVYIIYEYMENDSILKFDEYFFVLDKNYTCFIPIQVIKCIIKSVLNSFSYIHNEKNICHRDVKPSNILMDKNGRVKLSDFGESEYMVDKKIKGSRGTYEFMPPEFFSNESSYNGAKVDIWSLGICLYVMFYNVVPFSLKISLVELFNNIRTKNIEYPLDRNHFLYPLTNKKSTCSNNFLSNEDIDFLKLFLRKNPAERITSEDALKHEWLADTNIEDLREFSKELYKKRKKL

outcome, inactive:
O=c1cc(NCCCNCc2ccccc2-c2ccccc2)[nH]c2ccccc12, Cc1cc(OCC2CCCO2)c2cc(NC(=O)C(=O)Nc3ccc4nc(C)cc(OCC5CCCO5)c4c3)ccc2n1 (stereo not given), COc1cncc(/C=C/c2cncc(C(=O)NCCc3ccc(Cl)cc3Cl)c2)c1, NC1=NC2(CCCC2)N(c2ccc(Cl)cc2)C(N)=N1, CN1CCN(c2ccnc3ccc(NC(=O)Cc4ccc(-c5ccncc5)c5ccccc45)cc23)CC1, CN1CCN(c2ccc(CNc3ccc4ncc(-c5cccc(OC(F)(F)F)c5)n4n3)cc2)CC1, O=[N+]([O-])c1cccc(CNCC2CCN(CC3CCCCC3)CC2)c1, CCNC(=O)c1cc(S(=O)(=O)N2CCN(c3ccccn3)CC2)cs1, CN(C)CCNC(=O)[C@H](Cc1ccccc1)NC(=O)c1ccc(O)c(-c2ccc(Cl)c(Cl)c2)c1, Cc1noc(C)c1-c1cccc(C(=O)NC2CCN(CCNC(=O)C(c3ccccc3)c3ccccc3)CC2)c1, Cc1c(NCCCNCc2cc(Cl)cc(Cl)c2Cl)[nH]c2ccccc2c1=O, CCOC(=O)C(Oc1ccc2ccccc2c1)C(=O)OCC, CC(C)CN1C(=O)c2ccc(C(=O)Nc3nccs3)cc2C1=O, CC(C)c1cccc(OCC2CCN(c3ncc(C(=O)Nc4ccccc4)cc3Cl)CC2)c1, O=C(NCc1ccc(Cl)cc1)c1ccc(C(=O)NCC2CCCN2CC2CCCCC2)cc1 (stereo not given), COc1ccc(NC(=O)N2CCCN(CCCCCNC(=O)/C=C/c3ccc(Cl)cc3)CC2)cc1Cl, CC(C)CNCc1cccc(-c2cccc(CN(CCCN3CCN(C)CC3)C(=O)NC3CCCCC3)c2)c1, COc1cc(CCN(C)Cc2ccc(OC)c(OC)c2)ccc1NC(=O)c1cccc2c(=O)c3cccc(F)c3[nH]c12, COC(=O)c1ccc2nc(-c3ccc(/C=C/C(=O)NC4CCN(Cc5ccccc5)CC4)cc3)[nH]c2c1, O=C(OCc1ccccc1)N1CCc2c([nH]c3ccccc23)C1CCC(F)(F)F (stereo not given), CN(C)CCNCc1ccc(-c2ccc3c(Nc4ccc(F)cc4Cl)ccnc3c2)o1, COc1cc(NC(=O)c2sc(-c3ccc(Cl)cc3)cc2NC(=O)c2cccc(N(C)C)c2)ccc1OCCN1CCCC1, Cc1cc(NCCC(=O)Nc2ccccc2)nc(NCCc2cccs2)n1, Cc1nccn1Cc1cc(C(C)(C)C)c(O)c(C(C)(C)C)c1, CCc1cc2c(=O)c(-c3nc(C)cs3)c([C@H](N)Cc3ccc(O)cc3)oc2cc1O, CNCCNc1nccc(N2CCc3ncnc(Nc4ccc(OCc5cccc(F)c5)c(Cl)c4)c3C2)n1, Cc1[nH]c(C)c(-c2ccc(-c3ccc(C(F)(F)F)cc3C(F)(F)F)nc2)c(=O)c1Br, CN(C)C1CCN(CC#Cc2cc3ncnc(Nc4ccc(OCc5cccc(F)c5)c(Cl)c4)c3s2)CC1, CCCCCCCOc1ccc(NC(=O)Nc2ccc(Cn3ncc(N4CCCNCC4)c(Cl)c3=O)cc2)cc1, c1ccc2c3c(ccc2c1)Sc1c(ccc2ccccc12)N3, COc1ccc(CNCc2cccc(-c3cccc(-c4nc5ccccc5[nH]4)c3)c2)cc1, COc1ccc(CNCCc2cccs2)cc1-c1cccc(S(=O)(=O)NCCN2CCCC2)c1, N#Cc1cccc(Nc2ncc3c(-c4cccc(NC(=O)Cc5cccc(Cl)c5)c4)c[nH]c3n2)c1, CN1CCN(CC2(Nc3nccc(NCc4ccc(Cl)cc4Cl)n3)CCCCC2)CC1, O=S(=O)(c1c(Cl)cc(Cl)cc1Cl)N1CCCCC(c2ccc(C(F)(F)F)cc2)=N1, CCC(C)(C)C1CCc2[nH]c3ccccc3c(=O)c2C1 (stereo not given), Cc1cccc2[nH]c(-c3cccc(-c4ccc(CNCc5cccc(N)c5)cc4)c3)nc12, Oc1ccccc1CCNC1CCc2ccccc2C1 (stereo not given), Cn1cncc1-c1ccc2ncnc(Nc3ccc(OCc4ccccc4)cc3)c2c1, CC(=O)Nc1cccc(C(=O)Nc2ccc(-c3cccc(-c4nc5ccc(C(F)(F)F)cc5[nH]4)c3)cc2)c1

target: Calcium-dependent protein kinase 4 (Plasmodium falciparum (isolate 3D7)) (UniProt Q8IBS5); assay: PfCDPK4 kinase inhibitors, biochemical, TCAMS library (AID 1159588; cut-off not given, nearly all actives have IC50 up to about 0.91 µM); settings: recombinant PfCDPK4, Kinase-Glo ATP depletion luminescence
Sequence (Q8IBS5 whole entry, looked up): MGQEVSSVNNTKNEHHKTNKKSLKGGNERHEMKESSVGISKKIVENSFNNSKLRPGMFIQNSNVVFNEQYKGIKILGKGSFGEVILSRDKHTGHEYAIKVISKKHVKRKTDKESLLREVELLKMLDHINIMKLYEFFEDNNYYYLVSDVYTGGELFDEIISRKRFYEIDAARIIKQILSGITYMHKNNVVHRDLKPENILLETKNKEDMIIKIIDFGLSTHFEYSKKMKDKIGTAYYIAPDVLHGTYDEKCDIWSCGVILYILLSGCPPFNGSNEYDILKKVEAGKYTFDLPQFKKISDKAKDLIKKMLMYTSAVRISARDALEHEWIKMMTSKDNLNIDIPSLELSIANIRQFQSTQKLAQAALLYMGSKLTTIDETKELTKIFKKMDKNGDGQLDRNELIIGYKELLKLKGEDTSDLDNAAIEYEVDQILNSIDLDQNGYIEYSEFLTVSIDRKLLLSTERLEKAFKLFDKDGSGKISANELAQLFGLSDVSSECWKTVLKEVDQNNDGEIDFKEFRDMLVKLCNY

outcome, inactive:
O=c1cc(NCCCNCc2ccccc2-c2ccccc2)[nH]c2ccccc12, Cc1cc(OCC2CCCO2)c2cc(NC(=O)C(=O)Nc3ccc4nc(C)cc(OCC5CCCO5)c4c3)ccc2n1 (stereo not given), COc1cncc(/C=C/c2cncc(C(=O)NCCc3ccc(Cl)cc3Cl)c2)c1, NC1=NC2(CCCC2)N(c2ccc(Cl)cc2)C(N)=N1, CN1CCN(c2ccnc3ccc(NC(=O)Cc4ccc(-c5ccncc5)c5ccccc45)cc23)CC1, CN1CCN(c2ccc(CNc3ccc4ncc(-c5cccc(OC(F)(F)F)c5)n4n3)cc2)CC1, O=[N+]([O-])c1cccc(CNCC2CCN(CC3CCCCC3)CC2)c1, CCNC(=O)c1cc(S(=O)(=O)N2CCN(c3ccccn3)CC2)cs1, CN(C)CCNC(=O)[C@H](Cc1ccccc1)NC(=O)c1ccc(O)c(-c2ccc(Cl)c(Cl)c2)c1, Cc1noc(C)c1-c1cccc(C(=O)NC2CCN(CCNC(=O)C(c3ccccc3)c3ccccc3)CC2)c1, Cc1c(NCCCNCc2cc(Cl)cc(Cl)c2Cl)[nH]c2ccccc2c1=O, CCOC(=O)C(Oc1ccc2ccccc2c1)C(=O)OCC, CC(C)CN1C(=O)c2ccc(C(=O)Nc3nccs3)cc2C1=O, CC(C)c1cccc(OCC2CCN(c3ncc(C(=O)Nc4ccccc4)cc3Cl)CC2)c1, O=C(NCc1ccc(Cl)cc1)c1ccc(C(=O)NCC2CCCN2CC2CCCCC2)cc1 (stereo not given), COc1ccc(NC(=O)N2CCCN(CCCCCNC(=O)/C=C/c3ccc(Cl)cc3)CC2)cc1Cl, CC(C)CNCc1cccc(-c2cccc(CN(CCCN3CCN(C)CC3)C(=O)NC3CCCCC3)c2)c1, COc1cc(CCN(C)Cc2ccc(OC)c(OC)c2)ccc1NC(=O)c1cccc2c(=O)c3cccc(F)c3[nH]c12, COC(=O)c1ccc2nc(-c3ccc(/C=C/C(=O)NC4CCN(Cc5ccccc5)CC4)cc3)[nH]c2c1, O=C(OCc1ccccc1)N1CCc2c([nH]c3ccccc23)C1CCC(F)(F)F (stereo not given), CN(C)CCNCc1ccc(-c2ccc3c(Nc4ccc(F)cc4Cl)ccnc3c2)o1, COc1cc(NC(=O)c2sc(-c3ccc(Cl)cc3)cc2NC(=O)c2cccc(N(C)C)c2)ccc1OCCN1CCCC1, Cc1cc(NCCC(=O)Nc2ccccc2)nc(NCCc2cccs2)n1, Cc1nccn1Cc1cc(C(C)(C)C)c(O)c(C(C)(C)C)c1, CCc1cc2c(=O)c(-c3nc(C)cs3)c([C@H](N)Cc3ccc(O)cc3)oc2cc1O, CNCCNc1nccc(N2CCc3ncnc(Nc4ccc(OCc5cccc(F)c5)c(Cl)c4)c3C2)n1, Cc1[nH]c(C)c(-c2ccc(-c3ccc(C(F)(F)F)cc3C(F)(F)F)nc2)c(=O)c1Br, CN(C)C1CCN(CC#Cc2cc3ncnc(Nc4ccc(OCc5cccc(F)c5)c(Cl)c4)c3s2)CC1, CCCCCCCOc1ccc(NC(=O)Nc2ccc(Cn3ncc(N4CCCNCC4)c(Cl)c3=O)cc2)cc1, c1ccc2c3c(ccc2c1)Sc1c(ccc2ccccc12)N3, COc1ccc(CNCc2cccc(-c3cccc(-c4nc5ccccc5[nH]4)c3)c2)cc1, COc1ccc(CNCCc2cccs2)cc1-c1cccc(S(=O)(=O)NCCN2CCCC2)c1, N#Cc1cccc(Nc2ncc3c(-c4cccc(NC(=O)Cc5cccc(Cl)c5)c4)c[nH]c3n2)c1, CN1CCN(CC2(Nc3nccc(NCc4ccc(Cl)cc4Cl)n3)CCCCC2)CC1, O=S(=O)(c1c(Cl)cc(Cl)cc1Cl)N1CCCCC(c2ccc(C(F)(F)F)cc2)=N1, CCC(C)(C)C1CCc2[nH]c3ccccc3c(=O)c2C1 (stereo not given), Cc1cccc2[nH]c(-c3cccc(-c4ccc(CNCc5cccc(N)c5)cc4)c3)nc12, Oc1ccccc1CCNC1CCc2ccccc2C1 (stereo not given), Cn1cncc1-c1ccc2ncnc(Nc3ccc(OCc4ccccc4)cc3)c2c1, CC(=O)Nc1cccc(C(=O)Nc2ccc(-c3cccc(-c4nc5ccc(C(F)(F)F)cc5[nH]4)c3)cc2)c1
